A number with no mark means an inactive call.
Tests used:
Assay in all cases: log2 ratio of Biotin-Ahx-Ub-VS probe labelling (fragment/DMSO); higher = less target engagement (more negative = stronger competition), active = hit call of the paper (q ≤ 0.05, log2 ratio ≤ -1)
Conditions in all cases: compound concentration: 200 uM; treatment time: 3 h
USP42 = target: T1, USP42 (UniProt Q9H9J4)
T1 sequence (whole entry): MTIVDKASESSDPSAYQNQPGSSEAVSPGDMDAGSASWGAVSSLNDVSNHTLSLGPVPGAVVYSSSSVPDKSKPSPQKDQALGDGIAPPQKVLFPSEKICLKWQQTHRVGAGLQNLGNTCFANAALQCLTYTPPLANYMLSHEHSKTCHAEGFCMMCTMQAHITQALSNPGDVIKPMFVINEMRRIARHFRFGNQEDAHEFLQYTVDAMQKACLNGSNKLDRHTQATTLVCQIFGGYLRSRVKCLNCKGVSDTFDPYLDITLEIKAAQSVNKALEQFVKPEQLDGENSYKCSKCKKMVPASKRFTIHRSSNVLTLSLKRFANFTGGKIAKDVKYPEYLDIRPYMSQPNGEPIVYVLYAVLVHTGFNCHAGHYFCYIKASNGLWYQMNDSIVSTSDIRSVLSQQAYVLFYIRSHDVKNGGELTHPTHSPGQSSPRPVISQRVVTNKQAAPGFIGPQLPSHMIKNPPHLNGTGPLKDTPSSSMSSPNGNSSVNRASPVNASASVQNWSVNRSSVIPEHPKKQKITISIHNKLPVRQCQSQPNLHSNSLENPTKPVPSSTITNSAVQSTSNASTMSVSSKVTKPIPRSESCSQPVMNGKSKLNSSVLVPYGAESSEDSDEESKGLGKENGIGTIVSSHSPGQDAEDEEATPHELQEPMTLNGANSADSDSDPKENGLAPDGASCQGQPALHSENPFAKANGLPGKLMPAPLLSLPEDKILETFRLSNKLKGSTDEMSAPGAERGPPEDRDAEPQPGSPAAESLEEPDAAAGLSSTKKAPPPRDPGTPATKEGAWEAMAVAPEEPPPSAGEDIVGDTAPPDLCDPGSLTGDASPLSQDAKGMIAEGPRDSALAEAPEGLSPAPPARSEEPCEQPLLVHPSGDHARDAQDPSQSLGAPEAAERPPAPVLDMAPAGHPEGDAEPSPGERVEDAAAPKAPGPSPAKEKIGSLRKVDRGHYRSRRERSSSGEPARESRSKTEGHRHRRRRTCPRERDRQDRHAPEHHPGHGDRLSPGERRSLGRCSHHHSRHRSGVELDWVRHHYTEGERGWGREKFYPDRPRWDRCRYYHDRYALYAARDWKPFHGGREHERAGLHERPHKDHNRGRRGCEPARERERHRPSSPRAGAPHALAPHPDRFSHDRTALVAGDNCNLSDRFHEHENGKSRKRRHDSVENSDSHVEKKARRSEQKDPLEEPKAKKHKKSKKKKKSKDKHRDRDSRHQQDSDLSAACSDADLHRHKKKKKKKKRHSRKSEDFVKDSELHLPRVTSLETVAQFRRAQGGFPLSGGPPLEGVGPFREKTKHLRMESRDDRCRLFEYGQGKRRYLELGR
How it was run: (§1)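 The table lists average log2 ratios of fragment over vehicle, from an unpaired t-test on global-median-normalised Spectronaut label-free quantities. Proteins with ≥2 unique peptides were used. Samples were HEK293T lysate (495 µg) treated in triplicate with fragment at 200 µM or vehicle for 3 h, then with Biotin-Ahx-Ub-VS (0.5 µM final) for 1 h, with labelled DUBs NeutrAvidin-enriched and run by diaPASEF LC-MS/MS.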

USP46 = USP46 (UniProt P62068)
Sequence of USP46 (P62068 whole entry): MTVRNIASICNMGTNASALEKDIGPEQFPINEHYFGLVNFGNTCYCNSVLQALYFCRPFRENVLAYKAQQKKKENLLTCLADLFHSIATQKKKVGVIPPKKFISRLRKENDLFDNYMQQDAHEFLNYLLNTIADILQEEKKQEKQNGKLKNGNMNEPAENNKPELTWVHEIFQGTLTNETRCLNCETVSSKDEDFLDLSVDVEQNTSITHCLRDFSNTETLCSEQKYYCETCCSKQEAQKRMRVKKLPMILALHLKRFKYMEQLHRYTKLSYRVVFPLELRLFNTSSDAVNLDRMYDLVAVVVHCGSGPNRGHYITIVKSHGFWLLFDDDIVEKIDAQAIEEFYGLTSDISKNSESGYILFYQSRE
How it was run: as §1

USP47 = target: T2, USP47 (UniProt Q96K76)
T2 sequence (whole entry): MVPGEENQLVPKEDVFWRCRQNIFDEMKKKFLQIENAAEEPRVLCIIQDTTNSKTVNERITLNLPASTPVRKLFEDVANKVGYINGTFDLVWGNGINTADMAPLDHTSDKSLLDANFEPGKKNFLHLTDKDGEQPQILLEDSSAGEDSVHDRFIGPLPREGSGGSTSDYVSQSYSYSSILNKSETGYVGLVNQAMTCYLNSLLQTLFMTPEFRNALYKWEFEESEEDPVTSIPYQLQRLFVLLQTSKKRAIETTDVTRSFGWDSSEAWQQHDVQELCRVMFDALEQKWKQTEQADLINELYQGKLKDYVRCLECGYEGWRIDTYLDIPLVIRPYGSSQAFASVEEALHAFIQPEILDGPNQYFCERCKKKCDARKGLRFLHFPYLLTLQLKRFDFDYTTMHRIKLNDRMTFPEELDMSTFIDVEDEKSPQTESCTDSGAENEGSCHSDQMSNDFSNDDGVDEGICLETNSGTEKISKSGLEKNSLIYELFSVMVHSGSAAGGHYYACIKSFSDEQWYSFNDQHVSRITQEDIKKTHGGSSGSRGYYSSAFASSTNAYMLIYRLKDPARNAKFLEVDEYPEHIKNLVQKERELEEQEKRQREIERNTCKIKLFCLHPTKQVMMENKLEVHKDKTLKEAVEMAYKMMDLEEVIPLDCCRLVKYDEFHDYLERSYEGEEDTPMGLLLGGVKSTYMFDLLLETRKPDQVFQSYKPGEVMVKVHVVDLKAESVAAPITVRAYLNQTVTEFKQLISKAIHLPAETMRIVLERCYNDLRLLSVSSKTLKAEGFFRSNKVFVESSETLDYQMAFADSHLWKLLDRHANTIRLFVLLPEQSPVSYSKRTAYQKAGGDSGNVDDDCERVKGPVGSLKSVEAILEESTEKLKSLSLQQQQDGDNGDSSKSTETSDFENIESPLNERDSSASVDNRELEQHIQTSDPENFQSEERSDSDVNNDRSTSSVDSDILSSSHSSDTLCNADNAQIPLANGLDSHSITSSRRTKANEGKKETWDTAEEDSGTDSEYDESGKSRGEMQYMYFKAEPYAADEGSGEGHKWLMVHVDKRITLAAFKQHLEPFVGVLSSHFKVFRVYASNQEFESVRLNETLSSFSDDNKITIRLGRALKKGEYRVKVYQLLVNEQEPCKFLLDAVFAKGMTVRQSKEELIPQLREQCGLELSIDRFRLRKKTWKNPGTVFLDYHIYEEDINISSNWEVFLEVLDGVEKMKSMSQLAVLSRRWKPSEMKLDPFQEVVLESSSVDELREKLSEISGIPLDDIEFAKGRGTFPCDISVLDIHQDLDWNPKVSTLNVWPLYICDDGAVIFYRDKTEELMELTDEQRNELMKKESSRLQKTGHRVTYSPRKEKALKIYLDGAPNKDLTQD
How it was run: as §1

USP48 = target: T3, USP48 (UniProt Q86UV5)
T3 sequence (whole entry): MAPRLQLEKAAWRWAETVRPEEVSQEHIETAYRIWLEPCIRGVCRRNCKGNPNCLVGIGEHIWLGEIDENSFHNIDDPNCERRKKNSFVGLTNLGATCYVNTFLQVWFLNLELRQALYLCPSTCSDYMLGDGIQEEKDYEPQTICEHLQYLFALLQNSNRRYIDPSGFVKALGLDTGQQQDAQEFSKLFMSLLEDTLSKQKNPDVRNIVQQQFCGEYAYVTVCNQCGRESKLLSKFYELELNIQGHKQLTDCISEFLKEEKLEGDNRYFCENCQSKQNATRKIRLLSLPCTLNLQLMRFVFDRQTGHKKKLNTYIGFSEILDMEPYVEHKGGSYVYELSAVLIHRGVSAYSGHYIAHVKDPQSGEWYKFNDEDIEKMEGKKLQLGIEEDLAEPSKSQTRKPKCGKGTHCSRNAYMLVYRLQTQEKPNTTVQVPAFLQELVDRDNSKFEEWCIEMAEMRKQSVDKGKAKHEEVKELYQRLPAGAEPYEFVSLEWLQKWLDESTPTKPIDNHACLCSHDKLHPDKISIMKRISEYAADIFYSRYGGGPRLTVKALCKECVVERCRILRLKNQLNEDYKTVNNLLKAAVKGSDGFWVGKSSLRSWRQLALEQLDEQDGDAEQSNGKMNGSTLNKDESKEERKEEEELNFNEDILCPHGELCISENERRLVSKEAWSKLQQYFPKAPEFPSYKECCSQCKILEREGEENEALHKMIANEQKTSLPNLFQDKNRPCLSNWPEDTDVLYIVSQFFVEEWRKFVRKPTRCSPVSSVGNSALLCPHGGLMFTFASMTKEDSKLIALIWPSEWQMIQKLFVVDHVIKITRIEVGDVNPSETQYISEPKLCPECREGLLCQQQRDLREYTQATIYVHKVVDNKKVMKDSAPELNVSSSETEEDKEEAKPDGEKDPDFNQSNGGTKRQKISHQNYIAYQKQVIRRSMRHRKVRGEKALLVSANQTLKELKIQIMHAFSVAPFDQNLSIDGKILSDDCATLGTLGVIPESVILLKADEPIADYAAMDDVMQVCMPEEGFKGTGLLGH
How it was run: as §1

USP5 = target: T4, USP5 (UniProt P45974)
T4 sequence (whole entry): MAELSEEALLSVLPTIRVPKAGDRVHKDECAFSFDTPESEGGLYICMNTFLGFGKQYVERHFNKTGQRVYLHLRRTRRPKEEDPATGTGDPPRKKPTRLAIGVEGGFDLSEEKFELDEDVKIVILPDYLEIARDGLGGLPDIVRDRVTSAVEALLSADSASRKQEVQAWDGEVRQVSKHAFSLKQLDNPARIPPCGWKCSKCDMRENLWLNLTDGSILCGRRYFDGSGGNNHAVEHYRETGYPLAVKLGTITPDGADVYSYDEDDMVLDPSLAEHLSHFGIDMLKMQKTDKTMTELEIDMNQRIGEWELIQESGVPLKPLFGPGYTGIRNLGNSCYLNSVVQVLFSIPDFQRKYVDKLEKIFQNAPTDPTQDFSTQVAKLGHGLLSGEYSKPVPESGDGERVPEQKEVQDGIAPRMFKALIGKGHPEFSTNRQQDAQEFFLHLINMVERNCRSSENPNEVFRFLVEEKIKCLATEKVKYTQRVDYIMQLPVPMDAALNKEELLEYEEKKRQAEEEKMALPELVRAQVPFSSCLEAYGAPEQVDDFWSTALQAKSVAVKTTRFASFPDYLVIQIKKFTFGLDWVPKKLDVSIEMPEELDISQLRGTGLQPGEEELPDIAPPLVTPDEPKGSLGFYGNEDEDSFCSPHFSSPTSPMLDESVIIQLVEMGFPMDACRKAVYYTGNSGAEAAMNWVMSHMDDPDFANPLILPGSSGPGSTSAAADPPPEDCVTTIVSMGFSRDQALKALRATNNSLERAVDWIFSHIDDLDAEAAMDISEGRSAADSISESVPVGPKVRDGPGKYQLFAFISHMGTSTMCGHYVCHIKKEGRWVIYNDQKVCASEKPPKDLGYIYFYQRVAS
How it was run: as §1

USP54 = USP54 (UniProt Q70EL1)
How it was run: as §1

USP7 = USP7 (UniProt Q93009)
Sequence of USP7 (Q93009 whole entry, looked up): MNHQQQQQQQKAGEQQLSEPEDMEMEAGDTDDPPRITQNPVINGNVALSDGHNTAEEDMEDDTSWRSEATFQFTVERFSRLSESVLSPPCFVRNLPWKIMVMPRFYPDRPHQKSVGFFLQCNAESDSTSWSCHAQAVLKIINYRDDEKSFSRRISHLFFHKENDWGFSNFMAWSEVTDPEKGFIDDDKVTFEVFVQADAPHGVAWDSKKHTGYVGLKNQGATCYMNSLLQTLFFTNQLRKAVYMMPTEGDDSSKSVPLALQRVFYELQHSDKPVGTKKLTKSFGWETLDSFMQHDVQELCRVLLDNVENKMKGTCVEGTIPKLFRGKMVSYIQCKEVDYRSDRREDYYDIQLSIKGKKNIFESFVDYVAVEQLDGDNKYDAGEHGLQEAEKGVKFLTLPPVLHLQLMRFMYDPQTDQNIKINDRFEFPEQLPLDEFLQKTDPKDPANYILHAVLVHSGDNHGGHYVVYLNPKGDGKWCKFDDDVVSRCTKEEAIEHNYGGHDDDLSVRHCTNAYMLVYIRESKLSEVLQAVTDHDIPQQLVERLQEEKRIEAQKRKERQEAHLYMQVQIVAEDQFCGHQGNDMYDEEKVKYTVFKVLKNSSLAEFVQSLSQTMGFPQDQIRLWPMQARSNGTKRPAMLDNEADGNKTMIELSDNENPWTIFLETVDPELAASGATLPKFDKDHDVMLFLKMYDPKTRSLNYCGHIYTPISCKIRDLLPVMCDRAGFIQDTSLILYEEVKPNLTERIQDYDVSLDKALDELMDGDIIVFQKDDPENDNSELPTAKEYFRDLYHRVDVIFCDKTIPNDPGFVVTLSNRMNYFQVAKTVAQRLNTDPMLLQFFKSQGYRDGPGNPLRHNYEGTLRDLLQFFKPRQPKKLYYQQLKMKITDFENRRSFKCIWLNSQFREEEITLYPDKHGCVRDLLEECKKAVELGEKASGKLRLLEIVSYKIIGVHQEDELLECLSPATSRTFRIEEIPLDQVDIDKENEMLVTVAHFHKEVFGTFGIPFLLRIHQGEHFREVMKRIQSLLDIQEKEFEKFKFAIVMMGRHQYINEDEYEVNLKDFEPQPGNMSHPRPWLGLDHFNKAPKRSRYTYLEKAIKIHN
How it was run: as §1

USP8 = target: T5, USP8 (UniProt P40818)
T5 sequence (whole entry): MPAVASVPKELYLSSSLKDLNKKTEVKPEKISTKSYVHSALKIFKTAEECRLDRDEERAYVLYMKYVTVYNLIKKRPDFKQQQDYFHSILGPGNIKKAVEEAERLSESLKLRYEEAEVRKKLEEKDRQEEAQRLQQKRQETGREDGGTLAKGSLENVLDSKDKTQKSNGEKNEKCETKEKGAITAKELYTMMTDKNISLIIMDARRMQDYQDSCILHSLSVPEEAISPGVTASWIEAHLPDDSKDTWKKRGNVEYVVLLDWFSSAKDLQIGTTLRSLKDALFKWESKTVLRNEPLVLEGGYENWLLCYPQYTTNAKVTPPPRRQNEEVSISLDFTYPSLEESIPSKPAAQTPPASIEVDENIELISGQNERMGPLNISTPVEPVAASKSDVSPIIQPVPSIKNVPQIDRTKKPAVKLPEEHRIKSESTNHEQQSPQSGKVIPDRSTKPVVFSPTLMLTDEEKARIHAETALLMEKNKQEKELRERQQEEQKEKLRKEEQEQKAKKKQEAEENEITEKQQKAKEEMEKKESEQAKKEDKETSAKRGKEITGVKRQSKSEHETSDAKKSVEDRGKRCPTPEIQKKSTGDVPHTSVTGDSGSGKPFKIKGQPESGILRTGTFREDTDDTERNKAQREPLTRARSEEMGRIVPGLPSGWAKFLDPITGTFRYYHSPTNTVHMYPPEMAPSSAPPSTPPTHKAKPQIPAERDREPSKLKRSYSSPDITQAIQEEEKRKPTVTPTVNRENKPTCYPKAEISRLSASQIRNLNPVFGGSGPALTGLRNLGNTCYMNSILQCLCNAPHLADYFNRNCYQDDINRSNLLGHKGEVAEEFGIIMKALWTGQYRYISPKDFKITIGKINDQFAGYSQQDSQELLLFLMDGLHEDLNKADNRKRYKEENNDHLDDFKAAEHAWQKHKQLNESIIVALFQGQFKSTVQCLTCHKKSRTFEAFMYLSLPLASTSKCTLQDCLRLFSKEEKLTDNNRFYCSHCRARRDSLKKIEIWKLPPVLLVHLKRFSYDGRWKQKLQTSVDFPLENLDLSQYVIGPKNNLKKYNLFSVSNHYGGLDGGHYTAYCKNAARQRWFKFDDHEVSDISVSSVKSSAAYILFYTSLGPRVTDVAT
How it was run: as §1

USP9X = USP9X (UniProt Q93008)
Sequence of USP9X (Q93008 whole entry): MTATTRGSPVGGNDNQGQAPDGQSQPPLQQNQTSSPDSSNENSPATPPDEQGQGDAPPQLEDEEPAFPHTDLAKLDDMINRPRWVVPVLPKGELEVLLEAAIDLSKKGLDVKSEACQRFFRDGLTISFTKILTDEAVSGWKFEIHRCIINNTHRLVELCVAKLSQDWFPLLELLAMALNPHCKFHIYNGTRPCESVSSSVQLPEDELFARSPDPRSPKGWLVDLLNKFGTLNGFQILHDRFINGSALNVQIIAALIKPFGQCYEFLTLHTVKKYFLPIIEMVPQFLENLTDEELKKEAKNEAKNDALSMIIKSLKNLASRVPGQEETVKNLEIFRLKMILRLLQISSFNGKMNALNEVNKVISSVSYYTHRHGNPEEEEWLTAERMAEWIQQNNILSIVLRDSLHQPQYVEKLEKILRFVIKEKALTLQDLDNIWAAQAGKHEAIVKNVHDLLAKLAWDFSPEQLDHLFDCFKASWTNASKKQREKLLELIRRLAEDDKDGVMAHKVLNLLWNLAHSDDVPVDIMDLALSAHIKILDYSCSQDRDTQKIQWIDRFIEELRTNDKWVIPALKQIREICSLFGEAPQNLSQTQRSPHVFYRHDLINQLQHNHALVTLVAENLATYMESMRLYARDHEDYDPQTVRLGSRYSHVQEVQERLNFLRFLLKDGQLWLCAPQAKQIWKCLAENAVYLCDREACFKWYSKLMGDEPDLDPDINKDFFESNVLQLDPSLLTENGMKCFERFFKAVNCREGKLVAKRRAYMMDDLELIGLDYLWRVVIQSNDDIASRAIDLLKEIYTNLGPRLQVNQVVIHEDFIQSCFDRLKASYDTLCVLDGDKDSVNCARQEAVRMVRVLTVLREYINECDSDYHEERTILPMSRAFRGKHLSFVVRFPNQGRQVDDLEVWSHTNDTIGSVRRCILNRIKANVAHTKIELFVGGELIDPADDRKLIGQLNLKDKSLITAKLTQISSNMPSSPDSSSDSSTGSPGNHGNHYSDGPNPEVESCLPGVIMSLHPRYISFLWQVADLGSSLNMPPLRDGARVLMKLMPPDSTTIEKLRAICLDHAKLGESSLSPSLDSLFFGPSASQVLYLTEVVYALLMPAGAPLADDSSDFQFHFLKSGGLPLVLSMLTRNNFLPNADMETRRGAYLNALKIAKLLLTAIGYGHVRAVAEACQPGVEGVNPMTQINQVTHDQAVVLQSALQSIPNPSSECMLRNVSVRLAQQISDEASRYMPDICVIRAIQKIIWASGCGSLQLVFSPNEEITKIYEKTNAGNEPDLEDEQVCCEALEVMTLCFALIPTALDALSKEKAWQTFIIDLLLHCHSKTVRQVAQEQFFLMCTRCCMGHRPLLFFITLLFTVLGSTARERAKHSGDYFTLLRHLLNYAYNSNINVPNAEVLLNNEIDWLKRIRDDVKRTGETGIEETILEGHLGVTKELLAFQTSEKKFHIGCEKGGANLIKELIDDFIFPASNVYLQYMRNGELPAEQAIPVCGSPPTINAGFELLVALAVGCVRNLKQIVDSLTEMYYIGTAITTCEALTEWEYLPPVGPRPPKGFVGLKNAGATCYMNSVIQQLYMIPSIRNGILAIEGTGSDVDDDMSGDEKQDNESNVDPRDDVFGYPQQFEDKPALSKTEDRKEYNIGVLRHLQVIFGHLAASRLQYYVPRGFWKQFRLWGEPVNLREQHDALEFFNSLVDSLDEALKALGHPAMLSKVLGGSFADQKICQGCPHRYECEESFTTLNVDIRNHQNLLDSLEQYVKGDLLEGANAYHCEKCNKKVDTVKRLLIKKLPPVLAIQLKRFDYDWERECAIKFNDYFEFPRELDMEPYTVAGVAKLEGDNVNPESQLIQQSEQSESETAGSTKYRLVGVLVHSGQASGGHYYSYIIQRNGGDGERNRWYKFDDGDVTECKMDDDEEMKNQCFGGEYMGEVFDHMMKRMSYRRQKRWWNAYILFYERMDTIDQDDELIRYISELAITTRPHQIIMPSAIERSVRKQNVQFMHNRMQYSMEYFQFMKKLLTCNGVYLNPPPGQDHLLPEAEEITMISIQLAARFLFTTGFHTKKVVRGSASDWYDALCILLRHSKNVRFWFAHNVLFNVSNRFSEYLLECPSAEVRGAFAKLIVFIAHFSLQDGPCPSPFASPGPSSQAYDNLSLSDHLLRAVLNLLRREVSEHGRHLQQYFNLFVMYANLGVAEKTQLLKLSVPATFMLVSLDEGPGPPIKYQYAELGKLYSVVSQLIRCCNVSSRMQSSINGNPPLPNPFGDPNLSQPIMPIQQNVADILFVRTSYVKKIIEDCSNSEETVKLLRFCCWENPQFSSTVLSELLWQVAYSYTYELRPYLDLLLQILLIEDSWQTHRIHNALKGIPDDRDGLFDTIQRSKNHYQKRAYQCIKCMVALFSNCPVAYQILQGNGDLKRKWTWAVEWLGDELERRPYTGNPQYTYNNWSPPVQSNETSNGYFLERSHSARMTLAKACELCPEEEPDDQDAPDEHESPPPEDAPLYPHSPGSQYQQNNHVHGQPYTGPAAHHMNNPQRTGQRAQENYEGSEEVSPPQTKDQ
How it was run: as §1

UniProt O00487 = target: UniProt O00487
Sequence of UniProt O00487 (O00487 whole entry): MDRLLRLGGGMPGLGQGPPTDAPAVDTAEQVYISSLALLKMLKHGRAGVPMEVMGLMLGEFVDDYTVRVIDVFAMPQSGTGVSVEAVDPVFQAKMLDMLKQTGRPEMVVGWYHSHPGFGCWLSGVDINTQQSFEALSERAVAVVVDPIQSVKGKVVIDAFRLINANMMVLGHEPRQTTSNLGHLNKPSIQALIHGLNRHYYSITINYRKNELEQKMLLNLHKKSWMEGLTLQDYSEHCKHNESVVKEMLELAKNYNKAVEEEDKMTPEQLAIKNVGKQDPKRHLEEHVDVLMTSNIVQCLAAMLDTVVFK
How it was run: as §1

O=C(CCl)N1CCOC(c2cccc(F)c2)C1 (stereo not given)
log2 ratio of Biotin-Ahx-Ub-VS probe labelling (USP42): -0.424
log2 ratio of Biotin-Ahx-Ub-VS probe labelling (USP46): -0.374
log2 ratio of Biotin-Ahx-Ub-VS probe labelling (USP47): -0.467
log2 ratio of Biotin-Ahx-Ub-VS probe labelling (USP48): -1.36 (active)
log2 ratio of Biotin-Ahx-Ub-VS probe labelling (USP5): 0.362
log2 ratio of Biotin-Ahx-Ub-VS probe labelling (USP54): 0.45
log2 ratio of Biotin-Ahx-Ub-VS probe labelling (USP7): -0.705
log2 ratio of Biotin-Ahx-Ub-VS probe labelling (USP8): -0.461
log2 ratio of Biotin-Ahx-Ub-VS probe labelling (USP9X): -0.504
log2 ratio of Biotin-Ahx-Ub-VS probe labelling (UniProt O00487): 0.15
